Source: PubChem (National Center for Advancing Translational Sciences (NCATS))
Rows were chosen to be rich in hits. Some 3% of all compounds tested hit in one or more screens of this group.
ALOX15B inhib: 15-hLO-2 (ALOX15B) enzyme inhibition; O15296; purified 15hLO-2, xylenol orange hydroperoxide absorbance; Potency, µM (titrated, usually from 57.1 µM), most hits filed as inhibitors; 110,000 tested, 0.56% active; AID 881; also: nearly all actives have a fitted effect of over 60% in size
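Read-out: hydroperoxide product oxidises ferrous iron, measured as xylenol orange complex via the 573-to-405 nm absorbance ratio after 30 min. Reaction: 50 nM enzyme, 15 min compound preincubation, 45 uM arachidonic acid, 90 min RT, Hepes pH 7.5 with Triton X-100.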
15-hLO inh: blocks human 15-lipoxygenase activity; purified 15hLO-1, xylenol orange hydroperoxide absorbance; Potency, µM (highest dose often 57.1 µM), hits mostly inhibitors; 74,000 tested, 1.4% active; AID 887; also: nearly all actives have a fitted effect of over 55% in size
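Purified human 15hLO-1 (40 nM final) in 25 mM Hepes pH 7.5, 0.01% Triton X-100 was preincubated with compound 15 min at room temperature, then reacted 6 min with 50 uM arachidonic acid; hydroperoxide detected by Fe-XO, 573/405 nm absorbance ratio.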
HEK293 cAMP cs: counter-screen for TSHR agonists: cAMP increase in parental HEK293; 73,000 tested, 2.5% active; Potency, µM (top dose mostly 57.1 µM), most hits filed as activators; parental HEK293 CNG cAMP sensor, membrane potential fluorescence; also: nearly all actives have a fitted effect of over 55% in size
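Parental HEK 293 cells stably expressing a cAMP-gated CNG channel were loaded with membrane potential dye containing 100 uM RO 20-1724 for 60 min. Compound added for 30 min; depolarization read as fluorescence intensity at 590 nm.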
TSHR agonist: activates the human thyroid stimulating hormone receptor; P16473; HEK293-CNG-TSHR cells (CNG channel as cAMP sensor), membrane potential dye, cAMP; Potency, µM (titrated, usually from 57.1 µM), hits mostly activators; 73,000 tested, 0.48% active; AID 926; active = well fitted activation curve with a large enough effect in the main read-out, with a control signal flat, not every such curve was filed as active; inconclusive = small, poorly fitted or top-dose-only effect, or a change in a side signal; inactive = no such curve, though single readings can be large or run the other way; reference of the percent scale not stated here;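 also: the control signal comes from parental cells without the receptor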
Target sequence (P16473 whole entry, looked up): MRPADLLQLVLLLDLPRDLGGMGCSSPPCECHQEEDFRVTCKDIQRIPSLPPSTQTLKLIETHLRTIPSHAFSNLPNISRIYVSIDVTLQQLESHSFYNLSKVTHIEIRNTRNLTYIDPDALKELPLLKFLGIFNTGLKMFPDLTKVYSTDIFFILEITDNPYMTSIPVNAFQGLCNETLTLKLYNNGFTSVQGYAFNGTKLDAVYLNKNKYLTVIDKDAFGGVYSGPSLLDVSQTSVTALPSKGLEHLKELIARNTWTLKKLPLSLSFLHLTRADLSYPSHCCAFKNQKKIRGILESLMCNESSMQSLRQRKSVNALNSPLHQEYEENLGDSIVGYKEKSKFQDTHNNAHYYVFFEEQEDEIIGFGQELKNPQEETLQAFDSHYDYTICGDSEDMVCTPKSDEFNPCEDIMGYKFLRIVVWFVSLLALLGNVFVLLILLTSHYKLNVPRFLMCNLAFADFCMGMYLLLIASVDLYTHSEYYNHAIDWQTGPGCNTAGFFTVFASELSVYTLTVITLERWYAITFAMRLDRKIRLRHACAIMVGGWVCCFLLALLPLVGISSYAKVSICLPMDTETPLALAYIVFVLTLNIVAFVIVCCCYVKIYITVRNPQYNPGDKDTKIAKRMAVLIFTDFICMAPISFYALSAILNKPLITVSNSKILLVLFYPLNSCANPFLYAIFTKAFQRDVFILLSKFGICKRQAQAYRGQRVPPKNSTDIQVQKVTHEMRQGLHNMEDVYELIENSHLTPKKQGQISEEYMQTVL
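HEK 293 cells stably expressing TSHR and a modified CNG channel, with CNG-only parental cells as counterscreen, were preloaded 60 min at room temperature with membrane potential dye containing 100 uM RO 20-1724. Compound exposure was 30 min, and depolarization was read as fluorescence at 590 nm.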
Caspase-7 inhib: blocks human caspase-7 allosterically or competitively. P55210. recombinant caspase-7, Ac-DEVD-AFC fluorescence rate. Potency, µM (highest dose often 57.5 µM), actives largely listed as inhibitors. 75,000 tested, 0.02% active; active = well fitted inhibition curve with a large enough effect in the main read-out, with a control signal flat, not every such curve was filed as active; inconclusive = small, poorly fitted or top-dose-only effect, or a change in a side signal
Caspase-1 inhib: caspase-1 (human) inhibition, allosteric or competitive; P29466; Caspase-1 enzyme, Ac-WEHD-AFC fluorogenic rate; Potency, µM (doses to about 57.5 µM), most hits filed as inhibitors; 75,000 tested, 0.03% active; AID 900
Of the large screens only hits and unclear results are named; the others gave an inactive call. Unless noted, calls follow the shape of the dose curve; as a rule, active = well fitted curve in the direction sought with a large enough effect; inconclusive = small, poorly fitted or top-dose-only effect, or another doubt; inactive = no such curve, though single readings can be large; an effect the other way counts as inactive or inconclusive.

O=c1cc(CSc2ccc(Cl)cc2)nc2nc[nH]n12	HEK293 cAMP cs 10µM, TSHR agonist inconclusive
COc1ccc(N2CCN(C(=O)c3ccc(NS(=O)(=O)c4ccccc4)cc3)CC2)cc1	15-hLO inh 5µM (no result: ALOX15B inhib)
CSc1nnc2n(C3CCCCC3)c(=O)c3c4c(sc3n12)CCCC4	none (no result: 15-hLO inh, HEK293 cAMP cs, TSHR agonist, Caspase-7 inhib, Caspase-1 inhib)
Cc1ccc(S(=O)(=O)NC(=O)NN2CCCCCC2)cc1	none
CN(C)c1ncc(S(=O)(=O)c2ccccc2)c(-c2ccccc2Cl)n1	none (no result: 15-hLO inh, HEK293 cAMP cs, TSHR agonist, Caspase-7 inhib, Caspase-1 inhib)
COc1ccc(C(=O)c2c(C(F)(F)F)oc3c2C(=O)c2ccccc2C3=O)cc1	none (no result: 15-hLO inh, HEK293 cAMP cs, TSHR agonist, Caspase-7 inhib, Caspase-1 inhib)
CCOC(=O)Cn1c(CN2CCN(c3cccc(Cl)c3)CC2)nc2c1c(=O)[nH]c(=O)n2C	15-hLO inh inconclusive, HEK293 cAMP cs 20µM, TSHR agonist inconclusive, Caspase-7 inhib inconclusive (no result: ALOX15B inhib, Caspase-1 inhib)
COc1ccc(OC)c(C2=Nn3c(nnc3-c3cccc(OC(C)C)c3)SC2)c1	HEK293 cAMP cs 25µM, TSHR agonist inconclusive
CCCCn1c(CN(Cc2ccccc2)Cc2ccccc2)nc2c1c(=O)n(C)c(=O)n2C	HEK293 cAMP cs inconclusive, TSHR agonist inconclusive (no result: ALOX15B inhib)
O=c1cc(-c2cccc(O)c2)oc2cc(O)ccc12	none
NC(=O)c1nsc(C(=O)N(CCc2ccccc2)C(C(=O)NC2CCCC2)c2ccco2)c1N (stereo not drawn)	HEK293 cAMP cs 6.31µM, TSHR agonist inconclusive
COCCN(CCOC)c1nc(C)nc2c1nc(-c1ccccc1)n2CCCN1CCCCC1C (stereo not drawn)	none (no result: TSHR agonist)
CN(Cc1ccco1)c1ncnc2ccc(-c3ccc4c(c3)OCO4)cc12	HEK293 cAMP cs 16µM, TSHR agonist inconclusive
COc1ccc(C(=O)N2CCC3(CCCN(c4ccncc4)C3)CC2)cc1	HEK293 cAMP cs 13µM, TSHR agonist inconclusive
COC(=O)C1=C(C)NC(C)=C(C(=O)OCCN(C)Cc2ccccc2)[C@@H]1c1cccc([N+](=O)[O-])c1	none
O=C(O)/C=C\C=C/c1ccc2c(c1)OCO2	none
CN(Cc1ccco1)c1ncncc1-c1ccc2c(c1)OCO2	TSHR agonist 25µM
CC(C)(C)c1cc(C(F)(F)F)nc(SCCCNC(=O)c2ccco2)n1	TSHR agonist 25µM
O=c1cc(CSc2nnnn2-c2ccccc2)nc2nc[nH]n12	none
Oc1ccc(-c2nc3ncccn3c2Nc2ccc3c(c2)OCO3)cc1	15-hLO inh 10µM
CC1=CC(C)(C)Nc2ccc(OC(=O)CN3C(=O)c4cccc5cccc(c45)C3=O)cc21	ALOX15B inhib 13µM (no result: 15-hLO inh, HEK293 cAMP cs, TSHR agonist, Caspase-7 inhib, Caspase-1 inhib)
CC1Cn2c(nnc2-c2ccc(F)cc2)S1 (stereo not drawn)	HEK293 cAMP cs 3.98µM, TSHR agonist inconclusive
CC1=CC(C)(C)Nc2ccc(OC(=O)C(Cc3ccccc3)N3C(=O)c4ccccc4C3=O)cc21 (stereo not drawn)	none (no result: 15-hLO inh, HEK293 cAMP cs, TSHR agonist, Caspase-7 inhib, Caspase-1 inhib)
Cc1cc(N2CCCCC2)nc(SCc2ccc(C#N)cc2)n1	HEK293 cAMP cs 32µM, TSHR agonist inconclusive
CCCc1ccc(Oc2cn[nH]c2-c2ccc(O)cc2O)cc1	15-hLO inh 3.2µM
CCOC(=O)c1cc2c(ccn2C)n1Cc1ccccc1C	HEK293 cAMP cs 25µM, TSHR agonist inconclusive
CSc1nnc2n(-c3ccccc3)c(=O)c3c4c(sc3n12)CCC4	15-hLO inh 2.51µM
O=C1/C(=C/c2cccs2)SC(=S)N1c1ccccc1	none (no result: 15-hLO inh, HEK293 cAMP cs, TSHR agonist, Caspase-7 inhib, Caspase-1 inhib)
CCNc1ncc2nc(-c3ccc(OC)cc3)c(=O)n(Cc3cccs3)c2n1	Caspase-7 inhib inconclusive (no result: Caspase-1 inhib)
